Laboratory results: PubChem BioAssay AID1861 (The Scripps Research Institute Molecular Screening Center, 2009)
Screen size: about 290,000 compounds; about 3,100 (1.1%) were called active. Rule as the data show it: active = inhibition above about 16% (passing the limit was not always enough); inactive = the rest. The full list was thinned out, with actives kept by preference.

Biological target: Neuropeptides B/W receptor type 1 (Homo sapiens) (UniProt P48145)
Experiment: GPR7 receptor antagonists, primary screen, cell-based, fluorescence, single concentration (AID 1861);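 also: cells stimulated with the agonist NPW; 0% = agonist with vehicle and 100% = vehicle without agonist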
Conditions: GPR7-expressing cells, fluorescence antagonist assay; at 4.4 µM; hits give high values

Chain of Neuropeptides B/W receptor type 1 (Homo sapiens) (P48145 whole entry, looked up): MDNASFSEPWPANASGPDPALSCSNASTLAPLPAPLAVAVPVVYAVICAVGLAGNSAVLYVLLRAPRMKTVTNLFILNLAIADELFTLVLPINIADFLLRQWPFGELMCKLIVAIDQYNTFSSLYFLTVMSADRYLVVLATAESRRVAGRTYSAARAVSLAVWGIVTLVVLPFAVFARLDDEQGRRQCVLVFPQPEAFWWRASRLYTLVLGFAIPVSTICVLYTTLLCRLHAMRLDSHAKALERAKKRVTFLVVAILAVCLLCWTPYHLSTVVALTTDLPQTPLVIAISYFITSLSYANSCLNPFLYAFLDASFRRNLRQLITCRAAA

Row | Compound | inhibition
1 | COCCN1C(=O)C(=O)/C(=C(/O)c2ccc(S(=O)(=O)N3CCCCC3)cc2)C1c1ccc(OC)c(OC)c1 (stereo not drawn) | -6.88% (inactive)
2 | Cc1ccc(N2CCN(c3ccc([N+](=O)[O-])cn3)CC2)c(C)c1 | 15.6% (inactive)
3 | COc1ccccc1N1CCN(c2ccc([N+](=O)[O-])nc2)CC1 | -2.36% (inactive)
4 | CC(C)(C)NCc1cc(Br)ccc1OC1CCCC1 | 22.3% (active)
5 | OC(CNCC1CCCO1)Cn1c2ccc(Br)cc2c2cc(Br)ccc21 (stereo not drawn) | 25.7% (active)
6 | Cc1ccc(C)c(S(=O)(=O)n2cnc3ccccc32)c1 | 8% (inactive)
7 | COc1ccc2cc(C(=O)NCC3CCCO3)[nH]c2c1 (stereo not drawn) | -1.93% (inactive)
8 | O=C(CC(O)(C(F)(F)F)C(F)(F)F)Nc1ccc(Cl)c(Cl)c1 | 28.9% (active)
9 | CCOc1ccc(S(=O)(=O)Nc2ccc(OC)nc2)cc1 | 6.88% (inactive)
10 | O=[N+]([O-])c1cccc(/C=N/Nc2ncc(Br)cn2)c1 | -6.1% (inactive)
11 | Cc1ccc(CS(=O)(=O)c2ncc(Cl)c(C(=O)Nc3nnc(C)s3)n2)cc1 | -20.2% (inactive)
12 | CS(=O)(=O)c1ccc(-c2nnn(CC(=O)Nc3ccc4c(c3)OCCO4)n2)cc1 | 11.6% (inactive)
13 | CCOc1ccc(-n2c(SCC(=O)Nc3cc(C(=O)O)ccc3Cl)nc3ccccc3c2=O)cc1 | 2.21% (inactive)
14 | Cc1ccccc1CN1CCNC(=O)C1CC(=O)NCCC1=CCCCC1 (stereo not drawn) | -1.59% (inactive)
15 | COc1cc(C(C(=O)NC2CCCC2)N(Cc2ccccc2)C(=O)c2snc(C(N)=O)c2N)ccc1O (stereo not drawn) | -10.6% (inactive)
16 | CC1=C(C(=O)OC(C)(C)C)C(c2ccc(Br)cc2)NC(=O)N1CCCC(=O)O (stereo not drawn) | -5.35% (inactive)
17 | O=C(Cn1cnc2ccccc21)Nc1ccccc1-c1ccccc1 | -5.35% (inactive)
18 | CCC(C(=O)Nc1ccc(C(C)C)cc1)c1ccccc1 (stereo not drawn) | 55.6% (active)
19 | O=C(NC(=O)c1ccccc1)NC(=O)c1ccccc1 | 6% (inactive)
20 | O=C(NCc1ccc2c(c1)OCO2)C(=O)NCC1OCCN1S(=O)(=O)c1ccc(F)cc1 (stereo not drawn) | -11.7% (inactive)
21 | Cc1ccc(SCc2cc(=O)[nH]c(N3CCCCC3)n2)cc1 | 25.9% (active)

Row | Compound | inhibition
22 | COc1ccc(S(=O)(=O)N2CCCCC2)cc1Br | 20.2% (active)
23 | Cc1cccc(-c2nnc(SCC(=O)O)n2Cc2ccccc2)c1 | -5.33% (inactive)
24 | COc1ccc(NC(=O)CCCC2CCCCC2)c(OC)c1 | 14.9% (inactive)
25 | N=c1c2c(-c3ccccc3)c(-c3ccccc3)n(Cc3ccccc3)c2ncn1CCCO | 27.3% (active)
26 | COc1ccc(NC(=O)/C(Cl)=C(/Cl)S(=O)Cc2ccc(C)cc2)cn1 (stereo not drawn) | 57.6% (active)
27 | Cc1ccc(NC(=O)NC(=O)c2ccccc2)cc1F | -0.7% (inactive)
28 | N=c1n(CCc2ccccc2)c2ccccc2n1Cc1ccccc1F | 21.8% (active)
29 | COc1ccc(CCNC(=O)c2ccccc2OCc2ccccc2)cc1 | 1.73% (inactive)
30 | O/N=C(\C[n+]1ccccc1)c1ccc(Br)cc1 | 5.69% (inactive)
31 | Cc1cccc(C(=O)NCCCN(C)CCCNC(=O)c2cccc(C)c2)c1 | -10.2% (inactive)
32 | CC1(C)CC(N(Cc2ccccc2)C(=O)Cc2ccccc2)CCO1 (stereo not drawn) | -11.1% (inactive)
33 | COc1ccc(CNC(=O)COc2cccnc2[N+](=O)[O-])cc1 | 5.06% (inactive)
34 | CCCOc1cccc(C(=O)Nc2ccccc2C(=O)N2CCN(C)CC2)c1 | -9.32% (inactive)
35 | O=C(Nc1cccc(Cl)c1)c1cc([N+](=O)[O-])ccc1N1CCN(CCO)CC1 | 6.31% (inactive)
36 | Cn1c(=O)[nH]c(=O)c2c1nc(N(CCO)Cc1ccccc1)n2Cc1ccccc1Cl | 27.1% (active)
37 | CCNC(=O)c1cnn(-c2ccccc2)c1-c1ccccc1 | -4.37% (inactive)
38 | CC(C)OC(=O)CN1C(=O)c2ccccc2C1=O | 20.4% (active)
39 | COc1cccc(CNc2nc(C(F)(F)F)nc3ccccc23)c1 | -8.14% (inactive)
40 | NS(=O)(=O)c1cccc(NC(=O)CSc2nc3ccccc3n2-c2ccccc2)c1 | 0.27% (inactive)
41 | COc1ccc(CS(=O)/C(Cl)=C(/Cl)C(=O)Nc2ccc(OC)nc2)cc1 (stereo not drawn) | 24.2% (active)
42 | Cc1ccc2[nH]cc(CCNC(=O)C3CCCCC3)c2c1 | -3.83% (inactive)

Row | Compound | inhibition
43 | O=C(NCCNc1ccc([N+](=O)[O-])cc1Cl)c1ccccc1F | 33.5% (active)
44 | OC(CN1C2=NCCCN2c2ccccc21)c1ccc(Br)cc1 (stereo not drawn) | 13.8% (inactive)
45 | C=CCSc1nnc(NC(=O)c2ccc(NC(C)=O)cc2)s1 | -10.1% (inactive)
46 | Cc1ccc2[nH]cc(CCNC(=O)c3ccc([N+](=O)[O-])cc3)c2c1 | 25% (active)
47 | COc1ccc(C(=O)N2CCCC(C(=O)c3ccccc3OC)C2)cc1OC (stereo not drawn) | -2.49% (inactive)
48 | COc1ccc([N+](=O)[O-])cc1N(CC(O)Cn1nnc2ccccc21)S(=O)(=O)c1ccc(C)cc1 (stereo not drawn) | -11.4% (inactive)
49 | COc1ccc(-c2nc3c(s2)CCc2onc(-c4ccc(OC)cc4)c2-3)cc1 | -14.6% (inactive)
50 | Cc1cc(Cl)ccc1OCCCC(=O)NCc1ccccn1 | 5.1% (inactive)
51 | O=C(COc1ccc(Cl)cc1)N1CCN(c2cccc(C(F)(F)F)c2)CC1 | -8.3% (inactive)
52 | CCN1CCN(CCNC(=O)c2ccc(/C=C3/Sc4ccccc4N(Cc4cccc(C)c4)C3=O)cc2)CC1 | 3.05% (inactive)
53 | CC1=CCC2C(=O)N(c3cccc(C(=O)NC(C)c4ccccc4)c3)C(=O)C2C1 (stereo not drawn) | 0.74% (inactive)
54 | CCOC(=O)N1CCC(N2Cc3cccc(C(=O)Nc4c(C)cccc4CC)c3C2=O)CC1 | 8.95% (inactive)
55 | O=C(CN1CCc2cc3c(cc2C1)OCCCO3)Nc1ccccc1 | -5.17% (inactive)
56 | Cc1nc(C)c(C(=O)Nc2cccc(C)c2C)o1 | 1.66% (inactive)
57 | O=C(c1ccco1)N1CCN(Cc2cccc(C(F)(F)F)c2)CC1 | -13.2% (inactive)
58 | COc1ccc2[nH]c(=O)c(C3c4cc(OC)c(OC)cc4CCN3C(=O)c3ccco3)cc2c1 (stereo not drawn) | -13.4% (inactive)
59 | O=C(CN1C(=O)NC2(CCCC2)C1=O)Nc1ccc(F)c(F)c1F | 11.1% (inactive)
60 | CCOc1ccc(NC(=S)N2CCC(NC(=O)c3ccccc3)CC2)cc1 | -6.68% (inactive)
61 | CCCCCCn1c(CN2CCCCC2)nc2c1c(=O)n(C)c(=O)n2C | 0.86% (inactive)
62 | COc1ccc(NC(=O)c2cnc(NS(=O)(=O)c3ccccc3)nc2)cc1 | -10.5% (inactive)
63 | COc1cc(OC)c(S(=O)(=O)Nc2ccccc2C(=O)O)cc1S(=O)(=O)Nc1ccccc1C(=O)O | -13.8% (inactive)
